Among all 220,000 compounds or so, about 830 (0.38%) were called active. The list is a sample of the results. Potency and affinity values are given separately. Unmarked numbers belong to inactive results.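 The calls were made as follows: active = compound inhibiting the enzyme by more than half at any dose during confirmatory dose-response retesting; inconclusive = strong single-dose inhibitors picked by rank but not retested; inactive = the rest.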
The compounds below were run against Leucine aminopeptidase (Plasmodium falciparum (isolate 3D7)) (UniProt Q8IL11) (assay: P. falciparum M17LAP inhibitors, primary screen, biochemical, fluorogenic H-Leu-NHMec substrate, 1536-well (AID 1619;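 also: plate controls were full reaction with DMSO carrier for no effect and no enzyme background for full effect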)). Conditions: recombinant M17LAP, H-Leu-NHMec fluorogenic kinetic assay; at 30 µM; active compounds read high.
Sequence of Leucine aminopeptidase (Plasmodium falciparum (isolate 3D7)) (Q8IL11 whole entry, looked up): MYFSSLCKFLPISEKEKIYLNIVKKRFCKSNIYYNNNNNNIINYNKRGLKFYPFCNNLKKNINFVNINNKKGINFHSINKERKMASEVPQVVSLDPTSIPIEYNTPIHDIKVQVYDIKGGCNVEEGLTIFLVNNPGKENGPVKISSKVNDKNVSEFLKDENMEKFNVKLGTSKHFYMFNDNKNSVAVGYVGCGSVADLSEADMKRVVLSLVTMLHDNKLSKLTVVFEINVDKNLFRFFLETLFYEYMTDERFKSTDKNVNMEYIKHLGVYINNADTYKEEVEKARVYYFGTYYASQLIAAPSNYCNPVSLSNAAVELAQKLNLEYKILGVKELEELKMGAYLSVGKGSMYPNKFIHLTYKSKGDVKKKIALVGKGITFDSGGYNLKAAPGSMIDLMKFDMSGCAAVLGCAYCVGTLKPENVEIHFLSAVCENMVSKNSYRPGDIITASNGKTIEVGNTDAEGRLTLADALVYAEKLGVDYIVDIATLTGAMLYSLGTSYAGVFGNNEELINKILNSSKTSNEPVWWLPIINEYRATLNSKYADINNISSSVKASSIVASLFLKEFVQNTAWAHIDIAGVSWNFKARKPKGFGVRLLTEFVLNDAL
Compound CC(C)CN(CC(C)C)S(=O)(=O)N1CCC(C(=O)NCc2ccc3c(c2)OCO3)CC1 has an inhibition of -3.17%.
Compound Cc1ccc(-n2cccc2/C=C2/C(=N)N3C(=NC2=O)SN=C3S(C)(=O)=O)cc1 has an inhibition of 26.3%.
For N=C1/C(=C\c2ccc(-c3ccc(C(=O)O)cc3)o2)C(=O)N=C2SC=C(c3ccccc3)N12, the inhibition was 23.3%.
With CC(C)S(=O)(=O)C1=NSC2=NC(=O)/C(=C\c3ccc(-c4cccc(C(=O)O)c4)o3)C(=N)N21 the inhibition was 46.5%.
Compound CS(=O)(=O)C1=NSC2=NC(=O)/C(=C\c3ccc(-c4ccccc4)o3)C(=N)N21 has an inhibition of 55.5%.
Cc1ccc(-n2nc(C)c3c2OC(N)=C(C#N)C3c2ccncc2)cc1 (configuration not stated) gave an inhibition of 21.6%.
With Cc1cc(C(=O)NC2CCCCC2)on1 the inhibition was 13.6%.
With O=C(COC(=O)c1cncc(Br)c1)NCc1ccccc1 the inhibition was -0.29%.
C/C(=N/O)c1no[n+]([O-])c1/C(C)=N\O was tested, and the inhibition was 4.25%.
COC(=O)CSc1nc2cc(Cl)ccc2c(=O)n1C1CCCC1 showed an inhibition of -2.31%.
In the case of Cc1c(N=C(N)/N=C(\N)Nc2ccc(Br)cc2)c(=O)n(-c2ccccc2)n1C, the inhibition was -11.5%.
CC1CCCCN1S(=O)(=O)c1ccc(N(C(=O)c2cnccn2)C(C(=O)NC2CCCCC2)c2cccs2)cc1 (configuration not stated) gave an inhibition of -5%.
CC(C)C(=O)c1cc2c(cc1NC(=O)c1cccs1)OCCO2 showed an inhibition of 2.83%.
CC(OC(=O)c1cc2c(ccc3ccccc32)oc1=O)c1nc2ccccc2s1 (configuration not stated) was tested, and the inhibition was -3.25%.
In the case of Cc1cc(NCc2ccc3c(c2)OCO3)n2nc(C)nc2n1, the inhibition was -0.05%.
In the case of COc1cccc(-c2nnn(CC(=O)Nc3ccc(C)cc3C)n2)c1OC, the inhibition was -10%.
Compound COc1cccc(-c2nnn(CC(=O)NC3CCCC3)n2)c1OC has an inhibition of 13.1%.
CC(=O)c1cc(CN2CCN(CC=C(C)C)C(CCO)C2)cs1 (configuration not stated) was tested, and the inhibition was -1.16%.
CC1(C)CC(C#N)(N2CCOCC2)CCO1 (configuration not stated) gave an inhibition of -15.2%.
COc1cccc2c(SCC(=O)N/N=C/c3ccccc3)cc(C)nc12 gave an inhibition of 2.63%.
For COc1cccc2c(SCC(=O)N/N=C/c3ccc(O)cc3O)cc(C)nc12, the inhibition was 16.9%.
Compound Cc1ccc2nc(C(O)C(O)c3nc4ccc(C)cc4[nH]3)[nH]c2c1 (configuration not stated) has an inhibition of 12.8%.
COc1ccc(/C=N/NC(=O)c2[nH]c(C)c(C(=O)N/N=C/c3ccc(OC)cc3)c2C)cc1 gave an inhibition of -5.84%.
For Cc1[nH]c(C(=O)N/N=C/c2ccc(N(C)C)cc2)c(C)c1C(=O)N/N=C/c1ccc(N(C)C)cc1, the inhibition was -3.97%.
With O=C(N/N=C/c1cccs1)c1c[nH]c2ccccc12 the inhibition was 19.5%.
With O=C(COc1ccc(C(=O)c2ccccc2)cc1)NCC(=O)Nc1ccccc1Br the inhibition was 0.07%.
With O=C1/C(=C/c2cccnc2)CCC/C1=C\c1cccnc1 the inhibition was 12.8%.
Compound N#Cc1cc(-c2ccccc2)nn1-c1ccccc1 has an inhibition of -15.3%.
In the case of Cn1c(-c2ccccc2)n[nH]c1=S, the inhibition was -6.39%.
With O=C(CN1C(=O)CSC1=O)Nc1ccc2c(c1)OCCO2 the inhibition was 53.7%.
For CCOc1ccccc1C(=O)Nc1nncs1, the inhibition was -3.85%.
With Cc1nnc(NC(=O)c2ccccc2Br)s1 the inhibition was -1.4%.
Compound O=C(Nc1ccccc1C(=O)Nc1nncs1)c1ccccc1 has an inhibition of 11.8%.
O=C(Nc1nncs1)c1cccnc1Cl gave an inhibition of 26.3%.
CCCCc1nc2sc3c(c2c(=O)[nH]1)CCC3 gave an inhibition of -6.58%.
COc1ccccc1C1SCCN1S(C)(=O)=O (configuration not stated) was tested, and the inhibition was -6.23%.
COc1cccc(OCC(=O)O/N=C(\N)c2ccc(OC)c(OC)c2)c1 was tested, and the inhibition was -15%.
COc1ccc2oc(C)c(C(N)=O)c2c1 gave an inhibition of 2.03%.
Compound CCOC(=O)CCC(=O)c1c(C)oc2ccc(OC)cc12 has an inhibition of 9.88%.
For O=C1NC[C@H](Cc2ccc(O)cc2)N(CCc2cccc3ccccc23)C1=O, the inhibition was -2.35%.
In the case of COc1ccc(NC(=O)CN2C(=O)CSC(C)C2=O)c(OC)c1 (configuration not stated), the inhibition was 37.7%.
CCOc1ccc(NC(=O)C2CCC(N3C(=O)C4CC=CCC4C3=O)CC2)cc1 (configuration not stated) gave an inhibition of 48%.
Work on O=C(CN1C(=O)C2CC=CCC2C1=O)Nc1ccc(S(=O)(=O)Nc2ncccn2)cc1 (configuration not stated) yielded an inhibition of 1.4%.
Work on CCOC(=O)c1ccc(NC(=O)CN2C(=O)CSC2=O)cc1 yielded an inhibition of 19%.
With CCOc1ccc(NC(=O)CN2C(=O)NC(CCSC)C2=O)cc1 (configuration not stated) the inhibition was 27.7%.
CCOC(=O)c1ccc(NC(=O)CN2C(=O)CCC2=O)cc1 gave an inhibition of -7.84%.
In the case of CCOc1ccc(N2C(=O)C3CCCN3C2=O)cc1 (configuration not stated), the inhibition was -1.37%.
For COc1ccc(NC(=O)CN2C(=O)CSC2=O)cc1, the inhibition was 30.1%.
In the case of Cc1cccc(OCCSc2nncn2C)c1, the inhibition was -2.41%.
O=C1c2ccccc2C(=O)N1CSc1nnc(Nc2ccccc2F)s1 was tested, and the inhibition was 4.65%.
With CN(C)c1oc(-c2ccccc2Cl)nc1S(=O)(=O)c1ccccc1 the inhibition was 0.69%.
Cc1cccc(C)c1NC(=S)N/N=C/c1ccccc1C(=O)O gave an inhibition of 7.19%.
COc1cc(/C=C/C(=O)OCC(=O)Nc2ccccc2Cl)cc(OC)c1OC was tested, and the inhibition was 7.2%.
With Cc1ccccc1C(=O)NC(CC(C)C)C(=O)OCC(=O)c1c(N)n(C)c(=O)n(C)c1=O (configuration not stated) the inhibition was -1.49%.
CC(C)(C)NC(=O)C(c1ccc(O)cc1)N(C(=O)CCC(=O)Nc1nccs1)c1ccc(F)cc1 (configuration not stated) gave an inhibition of 13.2%.
O=C(CCCOc1ccccc1)Nc1ccccc1C(F)(F)F gave an inhibition of -17.7%.
For O=C1CC(c2ccccc2)=NN1c1nc(-c2ccccc2)cs1, the inhibition was -0.33%.
CC1SCC(=O)N(CC(=O)Nc2ccc3c(c2)OCCO3)C1=O (configuration not stated) showed an inhibition of 2.2%.
Work on CCOC(=O)c1ccc(NC(=O)CN2C(=O)CSC(C)C2=O)cc1 (configuration not stated) yielded an inhibition of 37%.
In the case of O=C(CN1C(=O)CSCC1=O)NCc1ccc(F)cc1, the inhibition was 18.6%.
With CCOc1ccc(NC(=O)CN2C(=O)CSC2=O)cc1 the inhibition was 54.4%.
CCOc1ccc(NC(=O)CN2C(=O)C(C)SC(C)C2=O)cc1 (configuration not stated) was tested, and the inhibition was 5.98%.
For COc1ccc(NC(=O)CN2C(=O)C(C)SC(C)C2=O)c(OC)c1 (configuration not stated), the inhibition was 26.5%.
With CC1SC(C)C(=O)N(CC(=O)Nc2ccc3c(c2)OCO3)C1=O (configuration not stated) the inhibition was 35.2%.
CCC1SC(CC)C(=O)N(CC(=O)NCc2ccc(F)cc2)C1=O (configuration not stated) was tested, and the inhibition was 7.04%.
Compound CCOC(=O)C1(CCSC)NC(c2ccco2)C2C(=O)N(C)C(=O)C21 (configuration not stated) has an inhibition of -0.76%.
Work on CC(=O)c1sc(N2CCOCC2)nc1-c1ccccc1 yielded an inhibition of 9.61%.
OCCC1CN(Cc2nc(-c3ccccc3)cs2)CCN1C1CCCC1 (configuration not stated) gave an inhibition of 7.26%.
Cc1c(-c2ccccc2)oc2c(C(=O)OCC(=O)Nc3cccc(F)c3)cccc2c1=O gave an inhibition of 2.04%.
CCOC(=O)c1ccc(NC(=O)c2cccc(C)c2[N+](=O)[O-])cc1 was tested, and the inhibition was 0.85%.
In the case of CCCCN(CC)S(=O)(=O)c1ccc(C(=O)N(CCCN(C)C)c2nc3cc(C)cc(C)c3s2)cc1, the inhibition was -3.97%.
Compound CC(=O)Nc1cccc(C(=O)OCc2ccc([N+](=O)[O-])cc2)c1 has an inhibition of 1.17%.
Work on Cc1cccc(Nc2nnc(C)c(=O)n2N)c1 yielded an inhibition of 8.38%.
In the case of O=c1[nH]c2ccc(S(=O)(=O)N3CCN(c4ccccc4)CC3)cc2[nH]c1=O, the inhibition was 40.2%.
O=c1[nH]c2ccc(S(=O)(=O)N3CCCCC3)cc2[nH]c1=O gave an inhibition of 38.3%.
Work on COCC(=O)NCc1ccc2c(c1)OCO2 yielded an inhibition of -6.02%.
Work on COC(=O)NCc1ccc2c(c1)OCO2 yielded an inhibition of 2.83%.
COc1ccc(OCCCC(=O)Nc2cccc(SC)c2)cc1 was tested, and the inhibition was 1.34%.
Compound O=c1cc(O)c2sc3nc(-c4ccccc4)cc(C(F)(F)F)c3c2[nH]1 has an inhibition of -7%.
With Nc1c(C(=O)C2CC2)sc2nc(-c3ccccc3)cc(C(F)(F)F)c12 the inhibition was -0.94%.
With Cc1cc(C)cc(N(C(=O)c2sc(C)nc2C)C(C(=O)NC(C)(C)C)c2ccncc2)c1 (configuration not stated) the inhibition was 0.85%.
Work on FCCCOc1ccc(/C=N/OCc2ccc(Cl)cc2Cl)cc1 yielded an inhibition of 11.5%.

From PubChem BioAssay AID1619 (SRMLSC, 2009)
